Screening results from PubChem.
Rows were chosen to be rich in hits. Some 0.44% of all compounds tested hit in one or more screens of this group.
Pin1 inhibitor: inhibitors of human Pin1; Potency, µM (highest dose often 115 µM), inactives show at the top dose activity, negative = inhibition, usual class: inhibitors; 390,000 compounds, 0.009% hits; AID 504891; Pin1 FP peptide displacement, HiFluor488, 10 min; active = well fitted inhibition curve with a large enough effect in the polarisation, with a control signal flat, not every such curve was filed as active; inconclusive = small, poorly fitted or top-dose-only effect, or effect the other way, or a change in a side signal; inactive = no such curve, though single readings can be large or run the other way; the % refers to the polarisation; note: potency is the fitted concentration of half-maximal effect; % is set by controls: 0 for no effect and ±100 for the full control effect
Target sequence (Q13526 whole entry, looked up): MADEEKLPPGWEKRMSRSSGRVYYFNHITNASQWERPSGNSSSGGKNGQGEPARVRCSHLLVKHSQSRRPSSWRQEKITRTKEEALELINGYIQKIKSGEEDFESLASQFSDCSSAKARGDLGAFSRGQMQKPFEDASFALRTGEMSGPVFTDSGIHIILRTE
Epigenetic derep: derepresses silenced GFP reporter in murine cells. murine LDR cells, GFP reporter derepression, 30 h. Potency, µM (series often up to 53.9 µM), without a hit: top-dose GFP activation, most hits filed as activators. 280,000 compounds, 0.2% hits; note: potency is the fitted concentration of half-maximal effect; % of control where 0% means no effect; nearly all actives have a fitted effect of over 60% in size
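Derepression of a silenced CMV-GFP reporter in murine LDR cells is scored by enumerating GFP-positive cells with a laser-scanning microplate cytometer after 30 hours of treatment at 37 C.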
PI4K2A block: inhibitors of human PI4K2A. Q9BTU6. purified PI4K2A, ADP-Glo luminescence, 1 h; hits give low values. 420,000 compounds, 0.13% hits. activity change, negative = inhibition, % at 76.9 µM; in the data active = activity change below about -50%; inconclusive = mostly about -30% to -49%;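 note: -100% = wells without enzyme as full effect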
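ADP-Glo luminescence measured ADP generated by PI4K2A enzyme (4 ug/mL before mixing) with 1.2 mM PI substrate (pre-mix) and 300 microM ATP (pre-mix). Tris pH7.5 buffer with MgCl2, Triton X-100; 1 h reaction at ambient temperature.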
p53 reactivation: mutant p53 re-activation in reporter cells. H1299 p53-A138V BP100-luciferase reporter, luminescence, 24 h. Potency, µM (highest dose often 92.2 µM), for the others: at the highest dose activity change, positive = activation, hits mostly activators. 320,000 compounds, 0.063% hits. AID 504706; note: potency is the fitted concentration of half-maximal effect; % of control where 0% means no effect; nearly all actives have a fitted effect of over 45% in size
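H1299 (p53-null), stable ts p53-A138V + BP100-Luc; 1000 cells/well, Opti-MEM/10% FBS; cpd 4 pt, 1:5; 24 h, 37 deg C, 5% CO2; detection reagent 10 min RT; luminescence.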
B2AR arrestin: agonists driving beta-arrestin recruitment to human beta2-adrenergic receptor; P07550; beta-arrestin recruitment to beta2AR, cell-based reporter; Potency, µM (top dose mostly 46.1 µM), for the others: at the top dose activation, most hits filed as activators; 330,000 compounds, 0.02% hits; AID 492947;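 note: potency is the fitted concentration of half-maximal effect; 0% = DMSO controls and full agonism = EC100 isoproterenol or metaproterenol; nearly all actives have a fitted effect of over 65% in size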
Target sequence (P07550 whole entry, looked up): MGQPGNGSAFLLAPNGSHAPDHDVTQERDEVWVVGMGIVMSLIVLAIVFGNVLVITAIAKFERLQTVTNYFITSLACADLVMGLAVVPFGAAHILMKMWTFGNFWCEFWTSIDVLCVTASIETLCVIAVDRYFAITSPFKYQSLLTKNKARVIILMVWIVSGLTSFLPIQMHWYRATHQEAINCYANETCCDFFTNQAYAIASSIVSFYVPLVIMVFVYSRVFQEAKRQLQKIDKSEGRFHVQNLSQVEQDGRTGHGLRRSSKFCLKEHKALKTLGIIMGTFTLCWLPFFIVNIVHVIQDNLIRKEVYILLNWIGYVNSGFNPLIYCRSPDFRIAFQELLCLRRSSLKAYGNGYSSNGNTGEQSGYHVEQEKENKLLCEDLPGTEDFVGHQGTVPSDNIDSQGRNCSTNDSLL
Giardia killer: Giardia lamblia killing. Giardia lamblia trophozoite viability. activity change, % at 7.66 µM, hits read low. 340,000 compounds, 0.15% hits; in the data active = activity change below about -80%; inconclusive = between about -30% and that limit;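 note: parasites exposed to compound for two days anaerobically before the ATP read; % is set by controls: 0 for no effect and ±100 for the full control effect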
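Media and compound were dispensed first, then trophozoites at 100 cells/well; plates sat 48 hrs at 37 deg C without oxygen before ATP luminescence reagent was added and read after 15-30 min at room temperature.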
Numbers without * were called inactive; ? = inconclusive; / = no result shown; + = active, no number; [ ] = another dose, or the depositor's remark. Unless noted, calls come from the whole dose curve; as a rule, active = well fitted curve in the direction sought with a large enough effect; inconclusive = small, poorly fitted or top-dose-only effect, or another doubt; inactive = no such curve, though single readings can be large; an effect the other way counts as inactive or inconclusive.

SMILES	Pin1 inhibitor	Epigenetic derep	PI4K2A block	p53 reactivation	B2AR arrestin	Giardia killer
CSc1ccc(/C=C/c2nc3ccccc3n2S(=O)(=O)c2ccc(Br)cc2)cc1	-9%	-3%	?	/	/	/
Oc1cc(O)cc(/C=C/c2ccc(O)c(O)c2)c1	-4%	1%	-53*	?	0%	-30
COc1cc(/C=C(\C#N)c2nc(-c3cc4ccccc4oc3=O)cs2)ccc1O	37%	4.5µM*	-4	-3%	0%	0
Cc1ccc2[nH]c(O)c(N=Nc3ccccc3[N+](=O)[O-])c2c1	-8%	/	-5	/	/	17
CC(NC(=O)Nc1ccc(O)cc1)(C(F)(F)F)C(F)(F)F	0%	-1%	-51*	1%	0%	19
Cc1ccc(/C=C(\C#N)C(=O)Nc2ccc(Br)cc2)o1	?	22µM*	-1	/	/	/
Oc1[nH]c2ccccc2c1N=Nc1ccccc1	?	?	0	28µM*	0%	17
CC[n+]1c(C=C2C=C(C)OC(C)=C2)sc2ccccc21	31%	7.9µM*	0	6%	-1%	7
Cc1occc1C(=O)NC(C)C12CC3CC(CC(C3)C1)C2 (stereo not drawn)	2%	2%	-1	-1%	3%	-7
CC(C)(C)C(=O)Nc1ccc(NC(=O)c2ccco2)nc1	-4%	/	-5	-15%	0%	-94*
Cc1cc2c(s1)c1cnn(Cc3cccc(C(F)(F)F)c3)c(=O)c1n2C	1%	/	/	/	/	/
COc1cc2nc(=S)n3[nH]c(CCn4nc(C)cc4C)nc3c2cc1OC	-12%	5µM*	-25	0%	0%	4
O=C1S/C(=C\c2ccc(N3CCOCC3)o2)C(=O)N1Cc1ccc(F)cc1	?	3.5µM*	10	-1%	-1%	20
COc1ccc2nc3cc(Cl)ccc3c(Nc3cc(C(C)C)c(O)cc3C)c2c1	-6%	-4%	3	-11%	0%	7
COc1cc2nc(=S)n3[nH]c(COc4ccccc4C)nc3c2cc1OC	7%	-3%	0	-4%	0%	9
O=C1C(=Cc2ccco2)CCC1=Cc1ccco1	/	/	-59*	/	/	-4
CN(C)c1ccc(/C=C(\C#N)c2nc3ccccc3c(=O)[nH]2)cc1	?	6.3µM*	-2	/	/	/
O=C(CNC(=O)c1ccc(C(F)(F)F)cc1)OC(C(=O)Nc1cc(C(F)(F)F)ccc1Cl)c1ccccc1 (stereo not drawn)	-2%	/	/	/	/	/
NC(=O)c1c(NC(=O)c2ccc([N+](=O)[O-])o2)sc2c1CCCC2	-4%	/	-5	-8%	0%	-91*
Cc1ccc(NS(=O)(=O)c2cc3c(cc2-c2ccsc2)NC(=O)CO3)cc1C	-6%	/	/	/	/	/
O=C1CCc2cc(S(=O)(=O)Nc3ccc4ccccc4c3)ccc2N1	0%	/	/	/	/	/
Cc1ccc(C)c(NC(=S)Nc2cccc3cnccc23)c1	0%	0%	-55*	6%	0%	-5
COc1ccc(C(=O)COc2ccccc2C#N)cc1	-2%	0%	-4	32µM*	0%	23
CC(=O)Nc1ncc([N+](=O)[O-])s1	/	/	1	/	/	/
Nc1nc(O)c(N=Nc2ccc(S(N)(=O)=O)cc2)c(=O)[nH]1	1%	/	4	4%	0%	-1
SMILES	Pin1 inhibitor	Epigenetic derep	PI4K2A block	p53 reactivation	B2AR arrestin	Giardia killer
C/C(=N\NC(=S)NCc1ccccc1)c1ccc(Cl)s1	2%	-1%	5	8%	0%	6
CC(NC(CCc1ccccc1)C(=O)O)C(=O)N1C(=O)N(C)CC1C(=O)O (stereo not drawn)	/	/	-8	/	/	/
Cc1ncc([N+](=O)[O-])n1C	/	/	1	/	/	/
Cc1cnc(CNC(=O)CC2C(=O)NCCN2Cc2ccccc2C(F)(F)F)cn1 (stereo not drawn)	?	/	-61*	-2%	0%	19
Cc1ccc(C)n1-c1ccc(C(=O)NN)cc1	?	0%	-82*	5%	0%	-10
CCOc1ccccc1NC(=O)C(=O)N/N=C/c1ccc([N+](=O)[O-])cc1	0%	0%	4	9%	0%	-10
COc1ccc(C2c3c(ncn(CCCc4ccccc4)c3=N)Oc3ccc4ccccc4c32)cc1OC (stereo not drawn)	21%	/	/	/	/	/
O=C(O)Cn1cnnn1	/	/	1	/	/	/
CC(=O)c1cc2c(s1)c1cnn(Cc3ccccc3F)c(=O)c1n2C	-4%	/	/	/	/	/
c1ccc2c(c1)Cn1c-2nc2ccccc21	-1%	-5%	-53*	?	0%	-18
CCN(CC)c1ccc2cc(-c3nc4ccccc4n3C)c(=O)oc2c1	?	7.1µM*	0	?	0%	14
COc1cc2ncnc(N(C)Cc3cccs3)c2cc1-c1ccc2c(c1)OCO2	6%	/	/	/	/	/
CCCCCCN1C=CC(=C2C(=O)c3ccccc3C2=O)C=C1	?	1%	-9	-4%	0%	?
O=C(OCCN1C(=O)c2cccc3c(N4CCOCC4)ccc(c23)C1=O)c1ccc(Cl)cc1Cl	?	?	-4	-4%	0%	6
COc1ccccc1N1CCN(Cc2cc(COC(C)C)c3cccnc3c2O)CC1	-3%	3.5µM*	-11	/	/	/
Cc1cc(C)n2nc(-c3ccc(Cl)cc3)cc2n1	2%	/	2	?	-1%	-18
Cc1ccc(/C=C(\C#N)C(=O)Nc2cccc(Br)c2)o1	?	3%	-4	/	/	/
Cc1nc2cc(-c3ccc(Cl)cc3)nn2c(NCCN(C)C)c1C	-11%	-5%	3	17%	0%	-96*
Cc1cc(C)cc(OCC(=O)N/N=C/c2ccc([N+](=O)[O-])o2)c1	2%	-5%	-1	12%	0%	-88*
CCc1ccc(NC(=O)c2sc3nc(C)c(C(=O)Nc4ccc(C)cc4C)c(-c4ccco4)c3c2N)cc1	?	18µM*	2	/	/	/
COc1ccc(NS(=O)(=O)c2ccccc2C(=O)O)cc1	-12%	/	/	/	/	/
CC1CCN(c2ccc(-c3cccs3)nn2)CC1	-8%	/	-57*	-13%	0%	-94*
O=C(O)c1cc(O)c2c(c1)[C@@H]([C@H]1c3cc(C(=O)O)cc(O)c3C(=O)c3c(O[C@@H]4O[C@H](CO)[C@@H](O)[C@H](O)[C@H]4O)cccc31)c1cccc(O[C@@H]3O[C@H](CO)[C@@H](O)[C@H](O)[C@H]3O)c1C2=O	2.5µM*	/	-64*	-12%	-1%	-15
Nc1c(C(=O)Nc2ccc(F)cc2)sc2nc(-c3cccs3)cc(C(F)(F)F)c12	?	?	-4	/	/	/
C/C(=N\NC(=O)c1csc(C)c1C)c1ccco1	-1%	0%	-1	7.9µM*	-1%	-3
O=C1NC2CCCCN2C12CCN(CCCN1c3ccccc3CCc3ccc(Cl)cc31)CC2 (stereo not drawn)	/	/	-3	/	/	/
Cc1cc(O)ccc1N/C=C1\CCCC1=O	6%	5%	-1	29%	0%	6
CCN(CC)c1ccc(/C=C(/C#N)c2nc3ccccc3[nH]2)c(OC(C)C)c1	?	13µM*	2	4%	0%	-3
COc1ccc(C2Nc3ccccc3C(=O)N2Cc2ccccn2)cc1COc1ccc(NC(C)=O)cc1 (stereo not drawn)	1%	/	/	/	/	/
